Screens as filed in PubChem BioAssay.
Myeloid diff 2: myeloid differentiation induction. calls only at 10 µM. ER-HoxA9 myeloid progenitors, lysozyme-GFP differentiation, flow cytometry. hit rate 1% among 360,000;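 active = normalized GFP-positive differentiation at or above the plate's own cutoff, the solvent-only control mean plus 3 SD; inconclusive = no clear call, values can overlap the other calls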;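 note: cells exposed to compound for four days before flow analysis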
LAP4-GFP MLPCN: alters LAP4-GFP fluorescence in TOR pathway yeast screen. S. cerevisiae LAP4-GFP multiplex, flow cytometry GFP, 3 h; median GFP as percent of DMSO wells. GFP response vs DMSO, % at 10 µM. hit rate 0.34% among 320,000. AID 2023;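 active = GFP response vs DMSO above a set limit, about the screen mean plus 3 SD, cut at about 150% in these data; inconclusive = under 70 cell events counted for the yeast strain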
CIT2-GFP yeast: alters CIT2-GFP fluorescence in TOR pathway yeast screen | S. cerevisiae CIT2-GFP strain, flow cytometry, 3 h; 100 means same as DMSO wells | GFP response vs DMSO, % at 10 µM | hit rate 0.065% among 320,000 | AID 2029;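 active = GFP response relative to DMSO above a set limit, near the screen mean plus 3 SD, cut at about 150% in these data; inconclusive = Fewer than 70 cells measured for a yeast strain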;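 note: ratio of well median GFP fluorescence to mean of DMSO wells on the plate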
RPL19A TOR yeast: modulators of TOR pathway RPL19A-GFP in S. cerevisiae; percent response vs DMSO, % at 10 µM; S. cerevisiae RPL19A-GFP strain, flow cytometry, 3 h; stronger effect = lower value; hit rate 0.3% among 330,000;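 active = percent response vs DMSO below 50%; inconclusive = fewer than 70 events counted for the yeast strain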;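 note: median channel GFP fluorescence of the barcoded RPL19A-GFP strain; ratio of sample median GFP to plate DMSO average so 100% = DMSO; lower means less RPL19A-GFP as with rapamycin TOR inhibition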
MEP2 TOR yeast: alters MEP2-GFP fluorescence in TOR pathway yeast screen | AID 2016 | S. cerevisiae MEP2-GFP strain, flow cytometry GFP, 3 h; 100% = DMSO control level | GFP response vs DMSO, % at 10 µM | hit rate 0.51% among 330,000;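 active = GFP response versus DMSO above a set limit, roughly screen mean plus 3 SD, cut at about 180% in these data; inconclusive = fewer than 70 cells counted for a yeast strain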;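 note: median GFP fluorescence of the barcode-gated MEP2-GFP cells per well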
AGP1 TOR yeast: modulators of TOR pathway AGP1-GFP in S. cerevisiae | hit rate 0.02% among 320,000 | GFP response vs DMSO, % at 10 µM | AID 2066 | S. cerevisiae AGP1-GFP multiplex flow cytometry, 3 h; GFP as percent of DMSO wells;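 active = GFP response relative to DMSO above a set limit, near screen average plus 3 SD, cut at about 150% in these data; inconclusive = fewer than 70 cells counted for the yeast strain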;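 note: median GFP channel fluorescence of the gated AGP1 strain per well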
* marks the source's active call; other numbers are inactive results; i = inactive; ? = inconclusive; / = no result given; + = active, no number; ! = not confirmed by another sample; [ ] = dose if it differs, or a comment. An excerpt weighted towards active compounds, which were near 1.8% of everything screened.

SMILES | Myeloid diff 2 | LAP4-GFP MLPCN | CIT2-GFP yeast | RPL19A TOR yeast | MEP2 TOR yeast | AGP1 TOR yeast
CCCN1C(=O)/C(=C/c2ccncc2)SC1=S | i | 127 | 93 | 95 | 100 | 97
COc1ccccc1CNC(=O)CCC(=O)N1Cc2cccc(OC)c2Oc2ncccc21 | i | 79 | ? | 14*[may fluoresce violet] | 171 | ?
CN(C)c1ccc(N=Cc2nc(-c3ccccc3)oc2O)cc1 | i | 72 | 93 | 84 | 84 | 88
COc1ccc2c(C)cc(SCc3c(C)noc3C)nc2c1 | + | 109 | 95 | 96 | 105 | 99
CCN1/C(=C/C=C/C=C/c2sc3ccccc3[n+]2CC)Sc2ccccc21 | / | ? | 109 | ? | 265*[may fluoresce red] | 36
Cc1ccc(-c2csc(N/N=C/c3ccco3)n2)cc1 | i | 115 | 99 | 97 | 109 | 92
CC1(C)CC(=O)C=C(Nc2ccc3c(c2)CCC3)C1 | / | 92 | 106 | 101 | 101 | 100
O=C(/C=C/c1ccc(F)cc1)N1CC[C@@]2(O)CCCC[C@H]2C1 | + | 108 | 110 | 102 | 105 | 108
Cc1nn(C(=O)c2nn(C)cc2[N+](=O)[O-])c(C)c1Br | i | 105 | 99 | 104 | 93 | 109
C(=N\Nc1ccccn1)/c1c[nH]c2ccccc12 | i | 115 | 103 | 68 | 207* | 27
Cc1cc(C)nc(-n2nc(C)cc2NC(=O)CN2CCCC2)n1 | i | 90 | 93 | 97 | 97 | 97
CC1=C(C(=O)OCC2CCCO2)C(c2ccncc2)C2=C(CC(C)(C)CC2=O)N1 (configuration not stated) | i | 99 | ? | 99 | 216*[may fluoresce violet] | 94
CC(C)(C)n1nnnc1C(c1ccccc1)N1CCN(C/C=C/c2ccccc2)CC1 (configuration not stated) | + | / | / | / | / | /
CCN1C(=O)/C(=C/c2cn(C)nc2C)SC1=S | i | 102 | 98 | 105 | 103 | /
N/C(Cc1nc2ccccc2s1)=N\O | + | 108 | 111 | 98 | 94 | 105
COc1ccccc1CNC(=O)COC(=O)c1cnccn1 | i | 99 | 100 | 100 | 98 | 100
COCCNc1nc(C)cc(-c2cc(C(=O)NC3CCCC3)on2)n1 | i | 134 | 88 | 88 | 82 | 82
O=C1COc2ccc(-c3csc(=Nc4ccc(OC(F)F)cc4)n3CC3CCCO3)cc2N1 (configuration not stated) | i | 95 | 94 | 99 | 105 | 100
O=C(C1CCCN(S(=O)(=O)c2cccc3nonc23)C1)N1CCN(c2cccc(Cl)c2)CC1 (configuration not stated) | + | 96 | 102 | 100 | 98 | 103
O=C(O)C1C2C=CC(C2)C1C(=O)Nc1ccccc1Br (configuration not stated) | i | 91 | 102 | 102 | 104 | 97
COc1cccc(-c2cnc3c(NC=O)cc(-c4ccc(N(C)C)cc4)cn23)c1 | i | / | / | / | / | /
Cc1ccc(C(=O)C2C(c3cccs3)NC(=O)NC2(O)C(F)(F)F)cc1 (configuration not stated) | i | 100 | 111 | 104 | 107 | 106
COc1ccccc1NC(=O)CN(Cc1ccco1)C(=O)c1cncc(Br)c1 | i | 87 | ? | 49*[may fluoresce violet] | 364*[may fluoresce violet] | 20
CC(=O)CC(c1ccccc1)c1c(O)c2ccccc2oc1=O (configuration not stated) | i | 99 | ? | 40*![may fluoresce violet] | 212*![may fluoresce violet] | ?
COc1ccc(C(=O)N=C2SC3CS(=O)(=O)CC3N2Cc2ccc(OC)c(OC)c2)cc1 (configuration not stated) | i | 93 | 103 | 94 | 99 | 98
SMILES | Myeloid diff 2 | LAP4-GFP MLPCN | CIT2-GFP yeast | RPL19A TOR yeast | MEP2 TOR yeast | AGP1 TOR yeast
O=C(Nc1ccccc1-c1nc2ccccc2[nH]1)c1ccc(N2C(=O)CCC2=O)cc1 | + | 101 | / | 105 | 106 | 105
Cc1cccc(NC(=O)CSCc2cc(=O)n3ccsc3n2)c1C | i | 120 | 110 | 114 | 106 | 114
COc1ccc(OC)c(CNC(=O)C2CCCN(S(=O)(=O)N3CCC(C)CC3)C2)c1 (configuration not stated) | i | 74 | ? | 14*[may fluoresce violet] | 152 | ?
Cc1cccc(OC(=O)c2ccc3c(=O)n4c(nc3c2)CCC4)c1 | i | / | / | / | / | /
Clc1ccc(SCc2cc(Cl)nc(-c3ccccc3)n2)cc1 | i | 98 | 104 | 99 | 103 | 105
CC(=O)N1CCC(C(=O)Nc2ccc3c(c2)CCC3)CC1 | i | 93 | 94 | 101 | 97 | 98
O=C(CS(=O)(=O)c1ccccc1)c1cc2ccccc2oc1=O | i | ? | ? | 12*[may fluoresce violet] | 183*[may fluoresce violet] | ?
CC1CCc2nc(N)c(C#N)c(-c3ccncc3)c2C1 (configuration not stated) | + | 101 | 101 | 98 | 98 | 101
O=C(CNC(=O)c1ccccc1F)NNC(=O)c1ccccc1O | + | 88 | 100 | 98 | 89 | 102
CCCC(=O)C1=C(O)C(C(=O)OC)C(C)(C)CC1=Nc1cccc2ccccc12 (configuration not stated) | / | 91 | ? | 69 | 177*[may fluoresce violet] | /
CN(C)S(=O)(=O)c1cccc(NC(=O)c2sccc2-c2ccccc2)c1 | + | 84 | 91 | 105 | 105 | 91
CNC(=O)COC(=O)c1cc(SC)ccc1Cl | + | 92 | 101 | 99 | 98 | 102
CC1CC(C)CN(CC(=O)c2c[nH]c3ccccc23)C1 (configuration not stated) | + | 117 | 115 | 115 | 127 | 106
CCOc1ccc(N2CC(C(=O)OCC(=O)c3ccc(OC)cc3)CC2=O)cc1 (configuration not stated) | i | 103 | 109 | 100 | 99 | 103
O=C1[C@@H]2Cc3c([nH]c4ccccc34)CN2C(=O)CN1CCCO | i | 106 | 110 | 114 | 112 | 107
CC1CN(C(=O)CCNC(=O)c2ccccc2Cl)CC(C)O1 (configuration not stated) | i | 95 | 91 | 105 | 107 | 95
Cc1cc(C(=O)N/N=C/c2ccc([N+](=O)[O-])s2)c2ccccc2n1 | + | 95 | 99 | 98 | 103 | 98
CCc1sc(C(=O)N2CCc3ccccc32)cc1C | i | 158* | 86 | 94 | 111 | 98
C/C(=N\NC(=O)c1ccco1)c1ccc(-c2ccccc2)cc1 | ? | 101 | 99 | 101 | 102 | 99
CCCCOCCCN1CC(=O)N2C(C)c3[nH]c4ccccc4c3C[C@H]2C1=O (some centres not stated) | i | 86 | 93 | 106 | 103 | 98
CC1Cc2nc(SCC(=O)Nc3ccc4c(c3)OCCO4)n(C)c(=O)c2S1 (configuration not stated) | i | 90 | 61 | 105 | 94 | 73
C=CCc1ccc(OCc2ccc(C(=O)Nc3ccc(NC(C)=O)cc3)o2)c(OC)c1 | i | 91 | 98 | 102 | 103 | 93
